Measured values published in article PMC5540273 (PLoS ONE, 2017).

How the values were obtained:
Conditions in all cases: concentration: 1 μM, replicates: in singlicate; n = 1
STK36 = system: STK36
STK39 = system: STK39
SYK = system: SYK
SgK110 = system: SgK110
TAK1 = system: T1, TAK1
T1 construct: gene MAP3K7

TAOK1 = system: TAOK1
TAOK2 = system: TAOK2
TAOK3 = system: TAOK3
TBK1 = system: TBK1
TEC = system: TEC
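Also: KINOMEscan kinase panel screen.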

SMILES	%Inh (STK36) [%]	%Inh (STK39) [%]	%Inh (SYK) [%]	%Inh (SgK110) [%]	%Inh (TAK1) [%]	%Inh (TAOK1) [%]	%Inh (TAOK2) [%]	%Inh (TAOK3) [%]	%Inh (TBK1) [%]	%Inh (TEC) [%]
c1ccc(Oc2ccc(Nc3ccnc4cc(-c5ccc(CNCCN6CCOCC6)o5)ccc34)cc2)nc1 [GW567145]	0	1	14	0	0	0	0	0	1	39
COc1cc(Nc2nccc(N3CCC(NC(=O)Nc4cccc(C(C)=O)c4)C3)n2)cc(OC)c1OC (centres unmarked) [GSK1379753]	30	0	28	0	0	0	0	0	28	0
COc1cccc(-c2ccc3c(NC(=O)C4CC4)n[nH]c3n2)c1 [SB-710903]	0	17	19	0	0	30	4	0	13	0
COc1cc(Nc2ncc3c(C)nc(-c4cc5ccccc5[nH]4)n3n2)cc(OC)c1OC [GW869516]	6	0	53	0	48	0	0	0	58	0
NCCCC(NC(=O)c1cc(Br)c(-c2ccnc3[nH]ccc23)s1)c1ccccc1.O=C(O)C(F)(F)F.O=C(O)C(F)(F)F (centres unmarked) [GSK1287544]	0	0	0	58	0	34	0	0	0	0
c1ccc(-c2n[nH]cc2Nc2ccnc3ccccc23)nc1 [GW694077]	0	8	16	0	91.6	66	21	10	0	0
Cl.NC(=O)c1cccc(Nc2nccc(Nc3ccc(Oc4c(Cl)cccc4Cl)c(Cl)c3)n2)c1 [GW659009]	0	0	0	0	1	9	0	8	0	0
Cl.c1ccc(-c2ccc3c(Nc4ccc5[nH]ncc5c4)ccnc3c2)nc1 [GW440137]	0	6	27	6	0	0	0	0	21	0
COc1cccc(C(=O)Nc2cccc(Oc3ccc4nc(NC(=O)C5CC5)cn4n3)c2)c1	0	0	12	0	0	34	58	0	48	9
Cc1ccc(C(=O)N2CC[C@@H](O)C2)cc1-n1c(C)cc(OCc2ccc(F)cc2F)c(Br)c1=O	0	0	7	0	0	31	57	0	1	0
CN(c1ccc(NC(=O)Nc2cc(C(F)(F)F)ccc2F)cc1)c1ccnc(Nc2ccc(S(N)(=O)=O)cc2)n1 [GW809893]	0	0	91.9	0	60	53	86	79	29	0
COc1ccc(CNC(=O)NC2CCN(c3ccnc(Nc4ccc(F)cc4)n3)CC2)cc1 [GSK1379788]	0	0	21	0	0	0	0	0	2	0
O=C(Nc1cccc(-c2nn3ccccc3c2-c2ccnc(Nc3cccc(F)c3)n2)c1)c1c(F)ccc(F)c1Cl [GSK357952]	99.3	35	16	0	0	33	0	34	3	60
c1ccc(-c2cnc3nccnn23)cc1 [AH20685]	0	0	26	0	0	0	0	0	0	0
COc1cc(Nc2nccc(-c3c(-c4cccc(NC(=O)c5c(F)cccc5F)c4)nn4ncccc34)n2)cc(OC)c1OC [GSK327238]	100	13	74	69	15	58	39	63	12	95.2
COc1ccc(-c2coc3ccc(-c4nnc(SCc5ccc(OC)c(C(F)(F)F)c5)o4)cc23)cc1	29	0	0	4	0	0	0	0	11	18

SMILES	%Inh (STK36) [%]	%Inh (STK39) [%]	%Inh (SYK) [%]	%Inh (SgK110) [%]	%Inh (TAK1) [%]	%Inh (TAOK1) [%]	%Inh (TAOK2) [%]	%Inh (TAOK3) [%]	%Inh (TBK1) [%]	%Inh (TEC) [%]
Cn1cc(-c2ccc3c(c2)CCN3C(=O)Cc2cccc(Cl)c2)c2c(N)ncnc21 [GSK2606590]	0	9	38	0	42	0	0	0	27	4
Cl.Cl.NCC(NCc1ccc(-c2ccnc3[nH]ccc23)s1)c1ccccc1 (centres unmarked) [GSK1321565]	0	5	23	8	44	26	0	0	8	0
O=C(O)C(F)(F)F.O=C(O)C(F)(F)F.O=c1[nH]ccc2nc(N[C@@H]3CCCNC3)nc(Nc3ccc(S(=O)(=O)N4CCOCC4)cc3)c12 [GSK2177277]	26	90.6	93.1	95	99.9	99.8	82	99.5	90	38
O=C(NC1CCN(c2ccnc(Nc3ccc(F)cc3)n2)C1)c1cc2ccccc2s1 (centres unmarked) [GSK1379716]	0	4	42	0	0	0	0	0	20	16
Cc1ccc(F)c(C(=O)Nc2cccc(-c3nn4ccccc4c3-c3ccnc(Nc4cccc(F)c4)n3)c2)c1F [GSK361061]	99.1	18	45	0	0	33	18	41	29	75
Cn1cc(-c2ccc3c(c2)CCN3C(=O)Cc2cccc(F)c2)c2c(N)ncnc21 [GSK2603358]	0	12	18	0	30	0	0	0	19	8
Cc1ccc(C)c(NC(=O)NC2CCN(c3ccnc(Nc4ccc(F)cc4)n3)C2)c1 (centres unmarked) [GSK1379720]	5	10	16	11	0	0	0	0	0	2
CCS(=O)(=O)c1ccc(OC)c(Nc2nccc(-c3c(-c4cccc(NC(=O)c5c(F)cccc5F)c4)nn4ncccc34)n2)c1 [GSK326180]	99.7	16	4	0	0	0	0	0	21	4
O=c1[nH]cc(-c2ccc(N3CCOCC3)cc2)c2sc(-c3cn[nH]c3)cc12 [GSK2276055]	0	3	0	0	53	68	5	21	25	0
Cc1ccc(S(=O)(=O)Nc2ccc(Nc3nccc(Nc4cccc5[nH]ncc45)n3)cc2)cc1 [GSK581271]	0	1	31	0	0	0	0	0	9	9
Cc1occc1-c1ncc(OC[C@@H](N)Cc2c[nH]c3ccccc23)cc1-c1ccc2[nH]nc(C)c2c1.O=C(O)C(F)(F)F [GSK682037]	0	15	0	0	97.9	97.7	36	83	0	0
CN1CCN(CCCNc2nccc(-c3c(-c4ccc(F)cc4)nn4cc(C(F)(F)F)ccc34)n2)CC1 [GW621581]	97.6	3	10	0	0	4	0	8	0	0
CC(=O)Nc1nc2cnc(Nc3cc(NC(=O)c4cccc(C5(C#N)CC5)c4Cl)ccc3C)nc2s1	0	0	5	19	3	0	0	0	0	0
FC(F)(F)c1ccc(/C=C/c2cncnc2Nc2ccc3[nH]c(Cc4ccccc4)nc3c2)cc1 [GW709199]	0	0	10	9	0	0	0	0	36	14
CSc1cccc2c(-c3ccncn3)c(-c3ccc(F)cc3)nn12 [GW514786]	38	10	42	0	9	0	0	0	8	0
COc1cc(Nc2nccc(N3CCC(NC(=O)c4cc5ccccc5s4)C3)n2)cc(OC)c1OC (centres unmarked) [GSK1379760]	32	0	52	0	12	0	0	0	3	10
